Results published in PubChem BioAssay AID1347142 (National Center for Advancing Translational Sciences (NCATS), 2019).
Results filed as inconclusive are left out. The source made the active and inactive calls. The call rests on the fitted dose curve; in most records, active means well fitted inhibition curve with a large enough effect; inconclusive means small, poorly fitted or top-dose-only effect; inactive means no such curve, though single readings can be large or run the other way.

Each compound was assayed against N-terminal Xaa-Pro-Lys N-methyltransferase 1 (Homo sapiens) (UniProt Q9BV86) (assay: qHTS Assay for Inhibitors of N-terminal methyltransferase 1 (NTMT1): ThioGlo3 Assay Confirmatory Screen, Round 1.). Conditions: NTMT1 SAHH-coupled ThioGlo3 fluorescence, 30 min; series mostly up to 56.8 µM; activity change, negative = inhibition: at the top concentration.
How it was run: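 Human NTMT1 at 125 nM was preincubated 1 min at room temperature with compounds at various concentrations or 1 uM RCC1-6 control. Substrate mix (100 uM SAM, 10 uM SAHH, 15 uM ThioGlo3) was added, and fluorescence (Ex 340/Em 450 nm) was read at start and after 30 min, normalized to background.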
Further: nearly all actives have a fitted effect of over 80% in size.
Potency means the concentration at half of the fitted maximal effect.
Wherever activity change, negative = inhibition is given: 0% is about no effect.

Sequence of N-terminal Xaa-Pro-Lys N-methyltransferase 1 (Homo sapiens) (Q9BV86 whole entry, looked up): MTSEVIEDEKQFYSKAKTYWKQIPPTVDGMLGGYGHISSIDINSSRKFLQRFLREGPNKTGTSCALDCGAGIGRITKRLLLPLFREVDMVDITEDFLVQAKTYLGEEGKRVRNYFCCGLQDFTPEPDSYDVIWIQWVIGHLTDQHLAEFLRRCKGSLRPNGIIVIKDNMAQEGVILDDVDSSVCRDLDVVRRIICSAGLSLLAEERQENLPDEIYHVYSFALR

| SMILES | activity change, negative = inhibition | Potency |
| --- | --- | --- |
| Nc1ncnc2c1ncn2[C@@H]1O[C@H](COP(=O)(O)O)[C@@H](O)[C@H]1O | -20.8% (inactive) | – |
| Nc1ncnc2c1ncn2[C@@H]1O[C@H](COP(=O)(O)OP(=O)(O)CP(=O)(O)O)[C@@H](O)[C@H]1O | 3.29% (inactive) | – |
| COc1cc2c(NC3CCN(C4CCCCC4)CC3)nc(N3CCCCCC3)nc2cc1OCCCN1CCCCC1 | – | 24.1 µM (active) |
| COc1cc2nc(N3CCN(C)CC3)nc(NC3CCN(Cc4ccccc4)CC3)c2cc1OC | – | 24.1 µM (active) |
| COc1cc2c(NC3CCN(C)CC3)nc(N3CCCN(C)CC3)nc2cc1OCCN(C)CCN(C)C | – | 27.1 µM (active) |
| COCCCCOc1cc2nc(N3CCCN(C)CC3)nc(NC3CCN(C)CC3)c2cc1OC | – | 24.1 µM (active) |
| Nc1ncnc2c1ncn2C1C[C@H](O)[C@@H](CO)O1 (stereo not given in full) | -9.06% (inactive) | – |
| COc1cc2c(NC3CCN(CC4CCCCC4)CC3)nc(N3CCCCC3)nc2cc1OCCOCCN(C)C | – | 24.1 µM (active) |
| C/C(=C\CNc1ncnc2c1ncn2[C@@H]1O[C@@H](CO)[C@@H](O)[C@H]1O)CO | -23.4% (inactive) | – |
| COc1cc2c(NC3CCN(C(C)C)CC3)nc(N3CCCCCC3)nc2cc1OCCOCCN(C)C | – | 21.5 µM (active) |
| Nc1ncnc2c1[nH]c(=S)n2C1OC(CO)C(O)C1O (stereo not given) | – | 17.1 µM (active) |
| COc1cc2c(NC3CCN(C4CCCCC4)CC3)nc(N3CCCCC3)nc2cc1OCCCN1CCCCC1 | – | 24.1 µM (active) |
| COc1cc2c(NC3CCN(C(C)C)CC3)nc(N3CCCN(c4ccccc4)CC3)nc2cc1OCCCN1CCCC1 | – | 17.1 µM (active) |
| COc1cc2nc(NCCN(C)C)nc(NC3CC3)c2cc1OC | – | 27.1 µM (active) |
| Nc1nc(Cl)nc2c1ncn2[C@@H]1O[C@H](CO)C(O)[C@H]1O (stereo not given in full) | -5.53% (inactive) | – |
| Nc1nc(F)nc2c1ncn2[C@@H]1O[C@H](CO)[C@@H](O)[C@@H]1O | – | inactive |
| COc1cc2c(NC3CCN(C)CC3)nc(N3CCCN(C)CC3)nc2cc1OCc1ccccc1 | – | 19.2 µM (active) |
| Nc1nc(=S)c2ncn([C@H]3O[C@@H](CO)[C@@H](O)[C@@H]3O)c2[nH]1 | – | 13 µM (active) |

| SMILES | activity change, negative = inhibition | Potency |
| --- | --- | --- |
| CC[C@H](C)n1cc(C)c2c(C(=O)NCc3c(C)cc(C)[nH]c3=O)cc(-c3ccc(N4CCNCC4)nc3)cc21 | – | 21.5 µM (active) |
| Cc1ccccc1CNc1ncnc2c1ncn2[C@@H]1O[C@H](CO)[C@@H](O)[C@H]1O | – | 27.1 µM (active) |
| COc1cc2nc(N3CCCN(C)CC3)nc(NC3CCCCC3)c2cc1OC | – | 27.1 µM (active) |
| OC[C@@H]1O[C@@H](n2cnc3c(NC4CCCC4)ncnc32)[C@H](O)[C@H]1O | 10.8% (inactive) | – |
| Nc1ncnc2c1nc(N1CCCCC1)n2[C@@H]1O[C@@H]2COP(=O)(O)O[C@H]2[C@H]1O | -18.6% (inactive) | – |
| CNCCCOc1cc2nc(N3CCCN(C)CC3)nc(NC3CCN(C)CC3)c2cc1OC | – | 24.1 µM (active) |
| CNc1nc2c(N)ncnc2n1[C@@H]1O[C@@H]2COP(=O)(O)O[C@H]2[C@H]1O | -22.3% (inactive) | – |
| Nc1nc(Nc2ccccc2)nc2c1ncn2[C@@H]1O[C@H](CO)C(O)[C@H]1O (stereo not given in full) | – | 24.1 µM (active) |
| OC[C@H]1O[C@@H](n2cnc3cncnc32)[C@H](O)[C@@H]1O | – | 2.41 µM (active) |
| CCN1CCN(c2nc(NC3CC3)c3cc(OC)c(OC)cc3n2)CC1 | – | 24.1 µM (active) |
| CNc1ncnc2c1ncn2[C@H]1C[C@H](O)[C@@H](CO)O1 | -0.37% (inactive) | – |
| CNC(=O)[C@H]1O[C@@H](n2cnc3c(N)ncnc32)[C@H](O)[C@@H]1O | 8.67% (inactive) | – |
| COc1cc2nc(N3CCCN(C)CC3)nc(NC3CCN(Cc4ccccc4)CC3)c2cc1OC | – | 27.1 µM (active) |
| Nc1ncnc2c1ncn2[C@H]1O[C@@H](CO)[C@@H](O)[C@H]1N | -7.61% (inactive) | – |
| COc1cc2nc(N3CCCN(C)CC3)nc(NC3CCNCC3)c2cc1OC | – | 21.5 µM (active) |
| COc1cc2c(NC3CCN(C)CC3)nc(N3CCCN(C)CC3)nc2cc1OCCCC(C)C | – | 24.1 µM (active) |
| CCN1CCCN(c2nc(NC3CCN(C(C)C)CC3)c3cc(OC)c(OCCCN4CCCCC4)cc3n2)CC1 | – | 24.1 µM (active) |
